Measurements published in PubChem BioAssay AID588676 (Johns Hopkins Ion Channel Center, 2011).
Screen size: about 310,000 compounds; about 3,900 (1.3%) were called active.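 Rule for the calls: active = calcium-response B-score plate-corrected more than 3 library SD below zero, starting fluorescence within 5 deviations, no agonist response on first addition; inactive = the rest.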 Only a selection was taken, and actives are over-represented in it overall.

These compounds were tested against Mas-related G-protein coupled receptor member X1 (Homo sapiens) (UniProt Q96LB2) (assay: blockade of BAM8-22-evoked MrgX1 calcium response – HEK293 cells, Fluo-4 calcium flux, primary screen (AID 588676;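 for B-score: peak minus trough fluorescence over baseline after final BAM8-22 challenge near maximal dose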)). Conditions: Fluo-4, BAM8-22 antagonism, at 10 µM; hits give low values.
Sequence of Mas-related G-protein coupled receptor member X1 (Homo sapiens) (Q96LB2 whole entry, looked up): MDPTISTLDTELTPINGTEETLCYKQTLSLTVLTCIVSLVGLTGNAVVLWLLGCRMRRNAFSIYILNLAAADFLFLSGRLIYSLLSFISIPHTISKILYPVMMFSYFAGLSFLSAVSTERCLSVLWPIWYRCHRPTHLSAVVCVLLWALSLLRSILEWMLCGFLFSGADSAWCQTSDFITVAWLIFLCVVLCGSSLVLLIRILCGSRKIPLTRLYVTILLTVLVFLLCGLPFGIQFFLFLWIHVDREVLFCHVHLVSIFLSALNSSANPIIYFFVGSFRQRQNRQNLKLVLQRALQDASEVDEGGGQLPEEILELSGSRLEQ

B-score, inactive:
O=S(=O)(CCc1nc2ccccc2o1)c1ccc(Cl)cc1
CCc1nnc(NC(=O)c2sc3nc(C)cc(COC)c3c2N)s1
CSc1nc2c(c(=O)[nH]1)C(c1cccc(Cl)c1Cl)CC(=O)N2 (stereo not given)
Cc1cc(NC(=O)COC(=O)c2ccc(F)c(S(=O)(=O)N3CCOCC3)c2)no1
O=C(COc1ccccc1)Nc1ccc(C(=O)N2CCCC2)cc1
Cc1ccc2c(CSc3nncs3)cc(=O)oc2c1
COC(=O)c1ccc(COC(=O)c2cnc(Cl)c(Cl)c2)cc1
O=c1[nH]snc1-c1c(Cl)cccc1Cl
CCN(CC)c1ccc(NC(=O)CN2CCN(c3ccccn3)CC2)cc1
CCCOc1ccc(CNC(=O)C2CCN(c3nn4c(=O)cc(C)nc4s3)CC2)cc1
Cc1nc(N=C(N)N)nc2c(C)cccc12
Cc1c(NC(=O)CCC2CCCCC2)cc(C(=O)N2CCOCC2)cc1[N+](=O)[O-]
O=C(COc1ncnc2ccccc12)NC(=O)NCc1ccccc1
O=C(CCn1c(=S)[nH]c2cc3c(cc2c1=O)OCO3)NCc1ccc(Cl)cc1
O=C(c1c(F)cccc1Cl)N1CCN(S(=O)(=O)c2ccc3c(c2)OCCCO3)CC1
COc1cc(OC)cc(C(=O)NCCCn2ccnc2)c1
C/C(=N/NC(=O)CC(=O)N/N=C(\C)c1ccc([N+](=O)[O-])cc1)c1ccc([N+](=O)[O-])cc1
CC(=O)c1cc(-c2ccccc2)n(CC(=O)NC2CCCCC2)c1C
N=c1n(CCc2ccccc2)c2ccccc2n1Cc1ccccc1F
COCC(=O)Nc1ccc(Br)cc1
COc1cc(NC(=O)CN2C(=O)NC(C)(c3ccc(OC(F)F)cc3)C2=O)cc(OC)c1OC (stereo not given)
C/C=C/C=C/C(=O)OCC(=O)Nc1ccc(Cl)cc1
COc1ccc(CN2CCN(C(=O)CCC(=O)Nc3nnc(C(C)C)s3)CC2)cc1F
O=C(NNC1=NCCC1)c1cccc(S(=O)(=O)N2CCCCC2)c1
O=C(Cc1ccccc1)Nc1c(C(=O)N2CCCCCC2)cnn1-c1ccccc1
COc1ccc(C2/C(=C(/O)c3ccc4c(c3)CC(C)O4)C(=O)C(=O)N2Cc2ccncc2)cc1 (stereo not given)
NS(=O)(=O)c1ccc(CCNC(=S)Nc2ccc(S(N)(=O)=O)cc2)cc1
CN(CCc1ccccn1)C(=O)CCC1CCCN(Cc2ccccc2OC(F)F)C1 (stereo not given)
CCOCCCn1c(NN)nc2ccccc2c1=O
COc1ccc2[nH]c3nc(SCC(=O)NC4CC4)nnc3c2c1
CCOc1ccc(CN2CCN(Cc3ccc4cc(F)ccc4n3)CC2CCO)cc1 (stereo not given)
NC(=O)c1cc(S(=O)(=O)N2CCCC2)ccc1OCc1ccc(F)cc1
O=c1[nH]c(N2CCOCC2)nc2ccccc12
COc1ccc(N2CCN(C(=O)c3cn(C)c4ccc(S(=O)(=O)N5CCOCC5)cc4c3=O)CC2)cc1
Cn1nccc1C(=O)NC1CCCc2c1cnn2-c1ccccc1F (stereo not given)
O=C(COC(=O)/C=C/c1ccc(OC(F)F)cc1)NC1CCCCC1
CCCc1cc(=O)oc2c(C)c(OCC(=O)N3CCC(C(=O)O)CC3)ccc12
O=C(CN1CCN(c2ccc(Cl)cc2)CC1)c1ccccc1
Cc1cc(C)cc(N(CC(=O)NC2CCCC2)C(=O)CCC(=O)Nc2nccs2)c1
C=CCN1CC(C)/C(=N\O)CC1C (stereo not given)
CNC(=O)c1[nH]cnc1C(=O)N[C@@H](CC(C)C)C(=O)OC(C)(C)C
O=C(CN1CCCCCC1)Nc1c(Cl)cc(Cl)cc1Cl
CCOc1ccc(CCNC(=O)Nc2ccccc2)cc1OCC
COc1cc2c(cc1OC)C(Nc1ccc(S(N)(=O)=O)cc1)=NC(C)(C)C2
O=C(CSc1nnc(Cc2ccccc2)n1-c1ccccc1)N1CCOCC1
C=CCSc1nsc(NC(=O)Nc2cccc(C(C)=O)c2)n1
O=C(NCC(=O)N(Cc1cccs1)C(C(=O)NC1CCCCC1)c1ccco1)c1cccs1 (stereo not given)
COc1cc(NC(=S)NCc2ccco2)c(OC)cc1Cl
COc1cccc2sc(N(CCCN(C)C)C(=O)CCS(=O)(=O)c3ccccc3)nc12
Cc1cc(-c2ccc(S(=O)(=O)N3CCN(c4cccc(C(F)(F)F)c4)CC3)s2)on1
CC(=O)c1c(C)[nH]c(C(=O)CN2C(=O)NC(C)(C)C2=O)c1C
CC(=O)C1C(c2cccc(Oc3ccccc3)c2)NC(=O)NC1(O)C(F)(F)F (stereo not given)
COCC1CCN(C(=O)CCc2nnc(C3(c4ccc(Cl)cc4)CCC3)o2)C1 (stereo not given)

B-score, active:
C=CCOc1cccc(C2C(C(=O)c3ccc(C)o3)=C(O)C(=O)N2c2nnc(C)s2)c1 (stereo not given) -4.61
FC(F)(F)c1cc(-c2cccs2)nc(NCc2ccco2)n1 -5.29
CCOc1cc(-c2conc2N)cc(OCC)c1OCC -6.9
O=C(Nc1ccc(Br)cc1F)C1CC(=O)N(C2CCCCC2)C1 (stereo not given) -6.01
O=C(CN1CCN(c2ccccn2)CC1)NC1CCCCC1 -5.03
O=C1CCCN1CCCNC(=S)Nc1ccc(F)c(Cl)c1 -4.94
COc1cc(CCC(=O)Nc2ccncc2Cl)cc(OC)c1OC -6.22
COc1ccc(C(=O)CSc2n[nH]c(N)n2)cc1 -4.92
CN(C)S(=O)(=O)c1cccc(NC(=S)N/N=C/C(=O)c2ccccc2)c1 -6.77
CN(c1cccc(NC(=O)Nc2ccc(Cl)cc2)c1)S(C)(=O)=O -8.9
N#Cc1ccc(OCc2nnc(-c3ccc([N+](=O)[O-])cc3)o2)cc1 -5.3
CN(CC(=O)Nc1ccccc1Cl)C(=O)COc1cccc2c1OC(C)(C)C2 -5.16
